Results filed as inconclusive are left out. Calls of active or inactive are those of the source. Unless noted, calls come from the whole dose curve.
Tests used:
[1] = Nuclear factor erythroid 2-related factor 2/antioxidant responsive element (Nrf2/ARE) small molecule agonists: qHTS cell viability counter screen in human keratinocytes (AID 1919968; active = well fitted curve in the direction sought with a large enough effect in the repeat runs; an effect the other way counts as inactive or inconclusive; note: nearly all actives have a fitted effect of over 55% in size; note: potency is the fitted concentration of half-maximal effect)
Summary of the method: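 Stably transfected HaCaT (KeratinoSens), 1,500/well. Test agents in DMSO were applied for 23 h, 37 C/5% CO2. CellTiter-Fluor was incubated 1 h before the fluorescence read.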

[2] = Nuclear factor erythroid 2-related factor 2/antioxidant responsive element (Nrf2/ARE) small molecule agonists: luciferase reporter gene qHTS assay in human keratinocytes (AID 1919969); note: nearly all actives have a fitted effect of over 35% in size; note: potency is the fitted concentration of half-maximal effect
[3] = biological target: KiSS-1 receptor (Homo sapiens) (UniProt Q969F8); assay: Human kisspeptin (KISS1R) small molecule agonists, calcium flux assay in KISS1R-HEK293 cells (AID 1920064; active = well fitted curve in the direction sought with a large enough effect in the repeat runs; an effect the other way counts as inactive or inconclusive; note: potency is the fitted concentration of half-maximal effect)
KiSS-1 receptor (Homo sapiens), sequence (Q969F8 whole entry, looked up): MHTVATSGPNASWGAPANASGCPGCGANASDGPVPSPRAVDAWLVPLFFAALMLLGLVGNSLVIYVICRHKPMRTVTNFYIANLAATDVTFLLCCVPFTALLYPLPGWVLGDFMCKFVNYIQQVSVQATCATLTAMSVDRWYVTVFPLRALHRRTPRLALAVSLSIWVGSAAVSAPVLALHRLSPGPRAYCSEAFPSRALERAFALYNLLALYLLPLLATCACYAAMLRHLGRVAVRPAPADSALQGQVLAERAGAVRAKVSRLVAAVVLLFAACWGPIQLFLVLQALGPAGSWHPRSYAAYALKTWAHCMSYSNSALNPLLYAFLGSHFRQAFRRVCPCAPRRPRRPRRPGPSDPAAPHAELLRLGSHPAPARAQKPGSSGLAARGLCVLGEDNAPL
Summary of the method: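 After overnight (18 h) culture at 37 C/5% CO2, human KISS1R-HEK293 cells received calcium dye for 1 h, then test compound; emission at 540 nm (excitation 480 nm) was tracked for 3 min.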

[4] = G protein-coupled receptor (GPCR) small molecule agonists, calcium flux assay: HEK293 wild type cell line counter screen (AID 1920065)
Summary of the method: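 Following 18 h incubation at 37 C/5% CO2, plates got calcium dye for 1 h; compounds, ATP or DMSO were then pinned in and fluorescence followed kinetically (480/540 nm).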

[5] = p53 small molecule agonists, cell-based qHTS assay with human liver microsomes (AID 1963577)
Summary of the method: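 p53RE-bla cells, 4,000/well, compound added after 5 h, with human liver microsomes 0.5 mg/mL and NADPH 0.5 mg/mL final; 16 h at 37 C, then LiveBLAzer 2 h RT, fluorescence.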

[6] = p53 small molecule agonists, cell-based qHTS assay with rat liver microsomes (AID 1963578)
Summary of the method: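 p53RE-bla cells, 4,000/well, pre-incubated 5 h, then given compounds plus rat liver microsomes (0.5 mg/mL final) and NADPH (0.5 mg/mL final). Incubation 16 h at 37 C; beta-lactamase reporter read by LiveBLAzer fluorescence after 2 h at room temperature.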

[7] = p53 small molecule agonists, cell-based qHTS assay with human liver microsomes: qHTS cell viability counter screen (AID 1963579); note: nearly all actives have a fitted effect of over 45% in size
Summary of the method: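 p53RE-bla cells, 4,000/well, dosed 5 hours after plating, with human liver microsomes (0.5 mg/mL final) plus NADPH (0.5 mg/mL final), 16 hours at 37 C. Viability read as CellTiter-Glo luminescence after 30 min at room temperature.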

[8] = p53 small molecule agonists, cell-based qHTS assay with rat liver microsomes: qHTS cell viability counter screen (AID 1963580); note: nearly all actives have a fitted effect of over 45% in size; note: potency is the fitted concentration of half-maximal effect
Summary of the method: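 Cytotoxicity counter screen: intracellular ATP measured by CellTiter-Glo luminescence in the same wells as the beta-lactamase reporter read, on HCT-116 p53RE-bla cells exposed 16 h at 37 C to compounds with rat liver microsomes and NADPH, each 0.5 mg/mL final.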

[9] = p53 small molecule agonists, cell-based qHTS assay: qHTS cell viability counter screen (AID 1963581); note: nearly all actives have a fitted effect of over 45% in size; note: potency is the fitted concentration of half-maximal effect
Summary of the method: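 qHTS counter screen: 16 h compound exposure at 37 C of p53RE-bla HCT-116 cells (4,000 per well, seeded 5 h prior), cell viability by ATP luminescence.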

[10] = biological target: 5-hydroxytryptamine receptor 2A (Homo sapiens) (UniProt P28223); assay: 5-hydroxytryptamine receptor 2A (HTR2A) small molecule antagonists, cell-based qHTS assay (AID 1963586); note: nearly all actives have a fitted effect of over 45% in size
5-hydroxytryptamine receptor 2A (Homo sapiens), sequence (P28223 whole entry, looked up): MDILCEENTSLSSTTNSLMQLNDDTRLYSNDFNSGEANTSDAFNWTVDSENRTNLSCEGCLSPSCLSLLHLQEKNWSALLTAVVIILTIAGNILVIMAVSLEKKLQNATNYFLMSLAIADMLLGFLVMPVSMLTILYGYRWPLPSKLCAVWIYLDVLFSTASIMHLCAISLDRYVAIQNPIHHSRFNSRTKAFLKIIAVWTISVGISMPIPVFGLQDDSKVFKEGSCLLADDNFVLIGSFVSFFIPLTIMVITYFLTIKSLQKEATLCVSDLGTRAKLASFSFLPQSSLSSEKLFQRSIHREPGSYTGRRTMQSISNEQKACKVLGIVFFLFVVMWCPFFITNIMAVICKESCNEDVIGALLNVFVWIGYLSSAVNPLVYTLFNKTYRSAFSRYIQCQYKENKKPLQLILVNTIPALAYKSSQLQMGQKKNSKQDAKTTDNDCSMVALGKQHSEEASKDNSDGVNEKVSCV
Summary of the method: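 CHO cells stably expressing human HTR2A were plated for 18 h at 37 C, then loaded with calcium dye for 1 h. Compounds were preincubated 5 min at room temperature before DOI (4 nM solution) was added. Kinetic fluorescence was read for 3 min.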

[11] = biological target: Muscarinic acetylcholine receptor M1 (Homo sapiens) (UniProt P11229); assay: Cholinergic receptor muscarinic 1 (CHRM1) small molecule antagonists, cell-based qHTS assay (AID 1963588); note: nearly all actives have a fitted effect of over 40% in size
Muscarinic acetylcholine receptor M1 (Homo sapiens), sequence (P11229 whole entry, looked up): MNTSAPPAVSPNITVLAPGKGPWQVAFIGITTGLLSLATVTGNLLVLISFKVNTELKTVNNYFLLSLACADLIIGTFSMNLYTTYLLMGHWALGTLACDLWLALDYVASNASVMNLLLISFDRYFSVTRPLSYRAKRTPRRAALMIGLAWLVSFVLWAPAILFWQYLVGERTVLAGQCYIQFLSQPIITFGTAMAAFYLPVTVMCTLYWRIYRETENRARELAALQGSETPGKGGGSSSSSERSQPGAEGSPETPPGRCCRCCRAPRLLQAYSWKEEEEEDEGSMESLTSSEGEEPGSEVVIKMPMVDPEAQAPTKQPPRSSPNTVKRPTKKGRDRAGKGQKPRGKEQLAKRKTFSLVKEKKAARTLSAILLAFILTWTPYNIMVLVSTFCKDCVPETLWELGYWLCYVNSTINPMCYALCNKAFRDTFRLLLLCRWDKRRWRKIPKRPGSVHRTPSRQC
Summary of the method: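 Compounds were tested at 15 concentrations in three independent runs. Dye-loaded CHRM1-CHO cells were exposed 5 min at room temperature before stimulation by acetylcholine added at 50nM. Intracellular calcium was read kinetically on FDSS for 3 min.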

[12] = biological target: Gonadotropin-releasing hormone receptor (Homo sapiens) (UniProt P30968); assay: Human gonadotropin-releasing hormone receptor (GnRHR) small molecule agonists, calcium flux assay in GnRHR-HEK293 cells (AID 1920063); note: nearly all actives have a fitted effect of over 35% in size; note: potency is the fitted concentration of half-maximal effect
Gonadotropin-releasing hormone receptor (Homo sapiens), sequence (P30968 whole entry, looked up): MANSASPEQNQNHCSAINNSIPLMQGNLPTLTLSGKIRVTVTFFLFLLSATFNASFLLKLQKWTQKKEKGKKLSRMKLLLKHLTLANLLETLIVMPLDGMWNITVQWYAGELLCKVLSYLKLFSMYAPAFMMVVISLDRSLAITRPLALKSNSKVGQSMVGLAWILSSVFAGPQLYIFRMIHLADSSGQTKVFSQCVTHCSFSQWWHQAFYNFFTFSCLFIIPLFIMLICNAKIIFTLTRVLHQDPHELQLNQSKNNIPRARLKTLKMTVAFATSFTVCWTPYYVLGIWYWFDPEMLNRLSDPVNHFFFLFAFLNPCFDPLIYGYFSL
Summary of the method: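 Stable human GnRHR HEK293 line. 18 h plating, then calcium dye for 1 h at 37 C. Agonist-mode compound addition from DMSO stocks; fluorescence monitored 3 min.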

[13] = biological target: 5-hydroxytryptamine receptor 2A (Homo sapiens) (UniProt P28223); assay: 5-hydroxytryptamine receptor 2A (HTR2A) small molecule agonists, cell-based qHTS assay (AID 1963587); note: nearly all actives have a fitted effect of over 30% in size; note: potency is the fitted concentration of half-maximal effect
Summary of the method: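 CHO cells stably expressing human HTR2A, plated 18 h, loaded with calcium dye 1 h at 37 C. Agonist mode: compounds added and intracellular calcium fluorescence recorded kinetically for 2 min at 1 sec intervals.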

[14] = biological target: Muscarinic acetylcholine receptor M1 (Homo sapiens) (UniProt P11229); assay: Cholinergic receptor muscarinic 1 (CHRM1) small molecule agonists, cell-based qHTS assay (AID 1963589); note: nearly all actives have a fitted effect of over 35% in size; note: potency is the fitted concentration of half-maximal effect
Summary of the method: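 Kinetic fluorescence (1 s intervals) of calcium-sensitive dye in human M1 CHO cells after compound addition; cells pre-incubated 18 h at 37 C/5% CO2 and dye-loaded 1 h.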

[15] = biological target: Beta-2 adrenergic receptor (Homo sapiens) (UniProt P07550); assay: Adrenergic beta2 receptor (ADRB2) small molecule antagonists, cell-based qHTS assay (AID 1963592); note: series mostly up to about 92 µM; nearly all actives have a fitted effect of over 50% in size
Beta-2 adrenergic receptor (Homo sapiens), sequence (P07550 whole entry, looked up): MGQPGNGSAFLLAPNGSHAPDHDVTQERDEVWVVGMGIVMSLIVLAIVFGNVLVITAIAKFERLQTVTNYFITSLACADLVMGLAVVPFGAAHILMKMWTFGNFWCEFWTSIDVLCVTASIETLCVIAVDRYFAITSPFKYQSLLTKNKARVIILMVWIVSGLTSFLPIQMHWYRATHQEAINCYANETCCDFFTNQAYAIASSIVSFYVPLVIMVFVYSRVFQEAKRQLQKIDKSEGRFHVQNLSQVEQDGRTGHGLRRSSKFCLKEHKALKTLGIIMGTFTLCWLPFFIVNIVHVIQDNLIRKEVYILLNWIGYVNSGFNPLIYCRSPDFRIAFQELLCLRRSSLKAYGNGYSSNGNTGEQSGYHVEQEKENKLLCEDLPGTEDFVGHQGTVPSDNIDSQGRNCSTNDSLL
Summary of the method: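 Assay format: CHO-ADRB2 cells, 18-20hr seeding at 37C/5% CO2, then compound plus 1nM isoproterenol agonist mix for 0.5hr RT. Homogeneous time-resolved fluorescence cAMP detection after 1hr, expressed as 665/615 nm ratio.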

[16] = biological target: Beta-2 adrenergic receptor (Homo sapiens) (UniProt P07550); assay: Adrenergic beta2 receptor (ADRB2) small molecule agonists, cell-based qHTS assay (AID 1963593);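 note: CHO cells stably overexpressing human ADRB2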
Summary of the method: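 CHO cells stably over-expressing ADRB2 were plated overnight at 37C, then dosed with compounds plus a stimulation mix containing 100uM IBMX and 25uM Ro-20-1724 for 0.5hr at room temperature. cAMP was measured by HTRF competition, 1hr.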

[17] = biological target: D(2) dopamine receptor (Homo sapiens) (UniProt P14416); assay: Dopamine D2 receptor (DRD2) small molecule agonists, cell-based qHTS assay (AID 1963594); note: nearly all actives have a fitted effect of over 35% in size; note: potency is the fitted concentration of half-maximal effect
D(2) dopamine receptor (Homo sapiens), sequence (P14416 whole entry, looked up): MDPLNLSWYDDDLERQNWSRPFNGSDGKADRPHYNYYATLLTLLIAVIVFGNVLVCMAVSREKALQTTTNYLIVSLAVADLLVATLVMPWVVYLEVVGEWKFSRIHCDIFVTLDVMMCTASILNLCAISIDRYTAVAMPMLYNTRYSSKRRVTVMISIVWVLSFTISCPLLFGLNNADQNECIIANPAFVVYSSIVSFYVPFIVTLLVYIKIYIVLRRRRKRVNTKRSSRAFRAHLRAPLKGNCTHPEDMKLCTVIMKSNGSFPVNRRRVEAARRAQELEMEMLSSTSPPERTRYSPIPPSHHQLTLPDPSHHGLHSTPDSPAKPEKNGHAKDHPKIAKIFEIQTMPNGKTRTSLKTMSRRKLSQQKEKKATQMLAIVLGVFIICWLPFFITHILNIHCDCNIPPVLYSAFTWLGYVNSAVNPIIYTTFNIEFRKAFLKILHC
Summary of the method: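 HEK293 cells stably expressing human DRD2, pre-treated with PDE inhibitor Ro20-1724 (0.1 mM final) and compound 10 min at room temperature, then stimulated with NKH477 (200nM […]) for 30 min. cAMP read by HTRF (665/620 nm).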

[18] = biological target: D(2) dopamine receptor (Homo sapiens) (UniProt P14416); assay: Dopamine D2 receptor (DRD2) small molecule antagonists, cell-based qHTS assay (AID 1963595; active = well fitted inhibition curve with a large enough effect in the signal ratio in the repeat runs, with a control signal flat; the % refers to the signal ratio; note: potency is the fitted concentration of half-maximal effect)
Summary of the method: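 In this cell-based antagonist screen, compounds act for 10 min at room temperature before a 30 min challenge with 12 nM quinpirole and 200 nM NKH477. cAMP is quantified by HTRF competition in DRD2-HEK293 cells containing 0.1 mM Ro20-1724.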

[19] = cAMP Responsive Elements (CRE) small molecule agonists, cell-based qHTS assay (AID 1963590)
Summary of the method: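 Test agents in DMSO were incubated 3 h at 37 C/5% CO2 with CRE-bla HEK 293T cells seeded 18 h earlier; LiveBLAzer B/G FRET substrate was added and read after 2 h at room temperature.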

[20] = cAMP Responsive Elements (CRE) small molecule antagonists, cell-based qHTS assay (AID 1963591; active = well fitted inhibition curve with a large enough effect in the signal ratio in the repeat runs, not every such curve was filed as active; the % refers to the signal ratio)
Summary of the method: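 Reporter line CRE-bla HEK 293T in dialyzed-FBS DMEM; cells preincubated 18 h, treated 3 h with compound plus NKH477 (0.25 uM final); LiveBLAzer FRET, 2 h RT.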

Measured: Potency

CCN(CC)C(=O)[C@@H]1C=C2c3cccc4[nH]cc(c34)C[C@H]2N(C)C1
inactive: [1] | [2] | [3] | [4] | [5] | [6] | [7] | [8] | [9] | [10] | [11]

CC(C)[C@H](C(=O)O[C@H](C#N)c1cccc(Oc2ccccc2)c1)c1ccc(Cl)cc1
not listed: [3] | [6] | [10] | [19] | [20]
inactive: all other assays above

CCCCCCCCCCCCCC[P+](CCCCCC)(CCCCCC)CCCCCC (tested in a mixture with another compound)
active: [1] 6.86 µM | [8] 16.2 µM | [9] 14.5 µM | [18] 54.5 µM
not listed: [3] | [7] | [16] | [19] | [20]
inactive: all other assays above

O=c1[nH]c2ccccc2n1C1CCNCC1
not listed: [12] | [15] | [16] | [18]
inactive: all other assays above

CCN(CC)C(=S)[S-].CCN(CC)C(=S)[S-].[Zn+2]
inactive: [10] | [11] | [18]
active: [1] 0.481 µM | [2] 2.41 µM | [12] 9.69 µM | [3] 19.3 µM | [8] 1.61 µM | [9] 4.54 µM | [13] 19.3 µM | [14] 13.7 µM

CC(C)CC(C)N (configuration not stated)
not listed: [3] | [10] | [13] | [14] | [15] | [16] | [17]
inactive: all other assays above

COC(N)=O
not listed: [12] | [16] | [18] | [19] | [20]
inactive: all other assays above

CCCCCCCC(=O)Cl
active: [17] 0.0017 µM
not listed: [3] | [5] | [6] | [16] | [19]
inactive: all other assays above

CCCCOP(=O)(O)OCCCC
not listed: [3] | [4] | [5] | [6]
inactive: all other assays above

From PubChem BioAssay (Tox21)
